Measured values as given in PMC5540273 (PLoS ONE, 2017).

Columns and labels:
Settings in all cases: concentration: 1 μM, replicates: in singlicate; n = 1
BLK = system: BLK
BMPR1A = system: BMPR1A
BMPR1B = system: BMPR1B
BMPR2 = system: BMPR2
BMX = system: BMX
BRAF = system: BRAF
BRK = system: T1, BRK
T1 construct: gene PTK6

BRSK1 = system: BRSK1
BRSK2 = system: BRSK2
BTK = system: BTK
BUB1 = system: BUB1
CAMK1B = system: CAMK1B
CAMK1D = system: CAMK1D
CAMK1G = system: CAMK1G
CAMK1 = system: CAMK1
CAMK2A = system: CAMK2A
CAMK2B = system: CAMK2B
CAMK2D = system: CAMK2D
CAMK2G = system: CAMK2G
CAMK4 = system: CAMK4
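Note: KINOMEscan kinase panel screen.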

SMILES	%Inh (BLK)	%Inh (BMPR1A)	%Inh (BMPR1B)	%Inh (BMPR2)	%Inh (BMX)	%Inh (BRAF)	%Inh (BRK)	%Inh (BRSK1)	%Inh (BRSK2)	%Inh (BTK)	%Inh (BUB1)	%Inh (CAMK1B)	%Inh (CAMK1D)	%Inh (CAMK1G)	%Inh (CAMK1)	%Inh (CAMK2A)	%Inh (CAMK2B)	%Inh (CAMK2D)	%Inh (CAMK2G)	%Inh (CAMK4)
CC(C)(C)n1cnc2c(N)ncnc21 [SKF-97359]	0%	0%	0%	36%	0%	0%	0%	0%	3%	19%	52%	63%	1%	0%	0%	0%	0%	0%	0%	0%
CC(=O)Nc1ccc(COc2ccc(Nc3ccnc4cc(-c5ccccn5)ccc34)cc2)cc1.Cl [GW440148]	53%	0%	0%	1%	17%	0%	57%	0%	0%	0%	5%	23%	10%	7%	20%	0%	0%	18%	21%	0%
COc1cc2ncn(-c3cc(OCc4sccc4Cl)c(C(N)=O)s3)c2cc1OC [GSK448459]	32%	0%	0%	14%	0%	0%	11%	37%	45%	0%	55%	25%	0%	0%	4%	0%	0%	2%	12%	0%
Cn1cc(-c2ccc3c(c2)CCN3C(=O)Cc2ccccc2Cl)c2c(N)ncnc21 [GSK2608885]	99.2%	10%	0%	0%	93.2%	90.5%	95.3%	0%	6%	95.6%	25%	33%	22%	13%	44%	0%	0%	17%	34%	0%
O=C1NC(=O)C(N2CCc3ccccc32)=C1c1cccc(Cl)c1 [SB-408010]	0%	23%	0%	4%	26%	3%	0%	0%	0%	23%	0%	0%	17%	0%	24%	0%	0%	10%	0%	1%
O=C(Nc1cccc(-c2nn3ncccc3c2-c2ccnc(Nc3cccc(C(F)(F)F)c3)n2)c1)c1c(F)cccc1F [GSK299495]	95.9%	0%	0%	23%	72%	69%	71%	0%	0%	66%	80%	30%	21%	9%	32%	100%	100%	19%	11%	0%
c1ccc(-c2n[nH]cc2-c2ccnc3ccccc23)nc1 [GW271431]	49%	0%	13%	0%	22%	0%	22%	0%	0%	0%	0%	23%	28%	13%	23%	0%	0%	19%	25%	0%
NS(=O)(=O)c1cccc(-c2ccc3ncc(N4CCOCC4)nc3c2)c1 [GSK1535721]	0%	0%	7%	2%	30%	0%	13%	0%	0%	1%	0%	7%	18%	15%	12%	0%	2%	21%	17%	0%
N#Cc1c(N2CCOCC2)sc(-c2ccn[nH]2)c1-c1ccc(Cl)cc1	0%	21%	0%	17%	14%	0%	8%	0%	18%	8%	13%	12%	19%	72%	24%	0%	0%	47%	0%	4%
CCc1nc(-c2cccc(C)c2)c(-c2ccnc(NCc3ccccc3)c2)s1	0%	0%	0%	9%	0%	38%	0%	2%	0%	0%	18%	0%	6%	9%	40%	11%	0%	0%	10%	0%
CNc1ncnc2[nH]ncc12 [SKF-18355]	0%	6%	0%	35%	0%	11%	0%	0%	0%	0%	20%	0%	0%	0%	0%	0%	0%	0%	0%	0%
Fc1ccc(-c2ncn(CCCN3CCOCC3)c2-c2ccccn2)cc1 [SB-211742]	9%	7%	0%	0%	0%	0%	2%	6%	14%	15%	0%	0%	0%	0%	0%	6%	10%	0%	11%	20%
NS(=O)(=O)c1cccc(-c2ccc3nccc(-c4cccc(S(N)(=O)=O)c4)c3c2)c1 [GW867253]	0%	0%	3%	33%	0%	0%	0%	0%	5%	0%	17%	0%	0%	0%	0%	0%	0%	0%	0%	0%
COc1cc(Nc2nccc(N3CCC(NC(=O)c4cccc(NC(C)=O)c4)C3)n2)cc(OC)c1OC (stereo not drawn) [GSK1379754]	34%	0%	0%	0%	18%	3%	19%	26%	0%	0%	0%	7%	27%	6%	40%	0%	0%	0%	21%	0%
Cc1ccc(NC(=O)c2ccnc(N3CCN(C)CC3)c2)cc1-c1ccc(C(=O)NCC2CC2)cc1 [GW775604]	0%	0%	0%	0%	0%	0%	0%	0%	0%	0%	0%	0%	0%	0%	0%	0%	0%	0%	0%	0%
